Publication PMC11062922 (Nature Chemical Biology, 2023)
Read-outs that look alike come from different tables or passages of the source.

Tests used:
Parameters in all cases: species or system human, MV4-11 + K-562 + COLO205 + SK-N-BE2 + OVCAR-8
RIOK2 = conditions: read-out: apparent Kd, n = 1
CSNK1A1 = conditions: read-out: apparent Kd, compound concentrations: 100 nM and 1000 nM (sheet 'Samples'), n = 1
PRKX = conditions: read-out: apparent Kd, n = 1
ROCK2 = conditions: read-out: apparent Kd, n = 1
CSNK1E = conditions: read-out: apparent Kd; compound concentrations:100 nM and 1000 nM (sheet 'Samples'); n = 1
MAPK8 = conditions: read-out: apparent Kd, compound concentrations: 100 nM and 1000 nM (sheet 'Samples'), n = 1
TNIK = conditions: read-out: apparent Kd, n = 1
EPHA2 = conditions: read-out: apparent Kd; compound concentrations: 100 nM and 1000 nM (sheet 'Samples'), CATDS: 2.1099204097422001E-2; n = 1
EPHB2 = conditions: read-out: apparent Kd, compound concentrations: 100 nM and 1000 nM (sheet 'Samples'), n = 1
EPHB4 = conditions: read-out: apparent Kd, compound concentrations: 100 nM and 1000 nM (sheet 'Samples'), n = 1
PTK6 = conditions: read-out: apparent Kd; compound concentrations: 100 nM and 1000 nM (sheet 'Samples'), CATDS: 1.9530380694073899E-2; n = 1
CDK17 = conditions: read-out: apparent Kd, n = 1
STK3 = conditions: read-out: apparent Kd, n = 1
PRKAA2 = conditions: read-out: apparent Kd; compound concentrations: 100 nM and 1000 nM (sheet 'Samples'), CATDS: 2.2132106558792702E-2; n = 1
PHKG2 = conditions: read-out: apparent Kd; compound concentrations:100 nM and 1000 nM (sheet 'Samples'); n = 1
HCK = conditions: read-out: apparent Kd; compound concentrations: 100 nM and 1000 nM (sheet 'Samples'), CATDS: 4.52340510871738E-2; n = 1
SRC = conditions: read-out: apparent Kd; compound concentrations: 100 nM and 1000 nM (sheet 'Samples'), CATDS: 5.0295032408805701E-2; n = 1
[1] = compound concentrations:100 nM and 1000 nM (sheet 'Samples')

## CNc1nccc(-c2ccc3c(N)n[nH]c3c2)n1 [GSK2206003A]
RIOK2; compound concentrations: 100 nM and 1000 nM (sheet 'Samples'), CATDS: 5.2095061468969701E-2
  potency estimated from few doses: 1360 nM

## Cl.Cl.NCC(NC(=O)c1cc(-c2ccnc3[nH]ccc23)cs1)c1ccccc1.NCC(NC(=O)c1cc(-c2ccnc3[nH]ccc23)cs1)c1ccccc1 (centres unmarked) [GSK1229959A]
CSNK1A1; CATDS: 1.7292199039589701E-2
  potency estimated from few doses: 1760 nM
PRKX; compound concentrations: 100 nM and 1000 nM (sheet 'Samples'), CATDS: 6.1031439007252199E-2
  potency estimated from few doses: 21.6 nM
ROCK2; compound concentrations: 100 nM and 1000 nM (sheet 'Samples'), CATDS: 0.12516480015121101
  potency estimated from few doses: 6.2 nM

## Cc1cc(NC(=O)c2cccc(NC(=O)/C=C/CN(C)C)c2)ccc1Nc1nccc(-c2cccnc2)n1 [JNK-IN-7]
CSNK1E
  potency estimated from few doses: 2010 nM
MAPK8; CATDS: 0.361738634517147
  potency estimated from few doses: 10.7 nM
RIOK2; [1]
  potency estimated from few doses: 720 nM

## Nc1nc(-c2ccc3c(N)n[nH]c3c2)cc(N2CCCC(NC(=O)c3ccccc3)C2)n1 (centres unmarked) [GSK2286775B]
RIOK2; [1]
  potency estimated from few doses: 1860 nM

## COc1cc2ncn(-c3cc(OCc4ccccc4S(C)(=O)=O)c(C#N)s3)c2cc1OC [GSK319347A]
TNIK; compound concentrations: 100 nM and 1000 nM (sheet 'Samples'), CATDS: 7.3332449024222507E-2
  potency estimated from few doses: 2280 nM

## Cl.Cn1c(=O)c(Cc2ccccc2F)cc2cnc(NC3CCOCC3)nc21 [RO3305377-001]
EPHA2
  potency estimated from few doses: 976 nM
EPHB2; CATDS: 2.7488679205580801E-2
  potency estimated from few doses: 555 nM
EPHB4; CATDS: 3.5368678995808499E-2
  potency estimated from few doses: 357 nM
PTK6
  potency estimated from few doses: 1190 nM

## NS(=O)(=O)c1ccc(N/N=C2\C(=O)Nc3ccc4ncccc4c32)cc1 [GW305178X]
CDK17; compound concentrations: 100 nM and 1000 nM (sheet 'Samples'), CATDS: 6.1858788217922803E-2
  potency estimated from few doses: 544 nM
STK3; compound concentrations: 100 nM and 1000 nM (sheet 'Samples'), CATDS: 4.2852870715448799E-2
  potency estimated from few doses: 1580 nM

## CN[C@H](C#Cc1c(F)ccc2c1/C(=C/c1[nH]ccc1OC)C(=O)N2)CO.Cl [RO0283049-001]
CDK17; compound concentrations: 100 nM and 1000 nM (sheet 'Samples'), CATDS: 2.52216381525E-2
  potency estimated from few doses: 797 nM
MAPK8; CATDS: 2.3865575859687099E-2
  potency estimated from few doses: 951 nM
PRKAA2
  potency estimated from few doses: 1240 nM
STK3; compound concentrations: 100 nM and 1000 nM (sheet 'Samples'), CATDS: 2.5923871339058099E-2
  potency estimated from few doses: 733 nM

## Cn1cc(C2=C(c3ccc(OC[C@@H](O)CO)cc3)C(=O)NC2=O)c2ccccc21 [RO3208546-000]
EPHB2; CATDS: 4.4288817418137498E-2
  potency estimated from few doses: 840 nM
EPHB4; CATDS: 6.3567639225114006E-2
  potency estimated from few doses: 415 nM

## O=C(Nc1n[nH]c2nc(-c3ccccc3O)ccc12)C1CC1 [SB-711880]
PHKG2
  potency estimated from few doses: 1550 nM
STK3; [1]
  potency estimated from few doses: 483 nM
TNIK; [1]
  potency estimated from few doses: 1150 nM

## COc1ccc(Nc2nccc(NCCNC(=O)Nc3cc(C)ccc3C)n2)cc1 [GSK1379899A]
CSNK1A1; CATDS: 3.9039606822866203E-2
  potency estimated from few doses: 2320 nM
HCK
  potency estimated from few doses: 1500 nM
SRC
  potency estimated from few doses: 1150 nM

## CN(C)c1ccc2c(c1)/C(=C/Nc1ccc(S(N)(=O)=O)cc1)C(=O)N2 [GW416469X]
STK3; compound concentrations: 100 nM and 1000 nM (sheet 'Samples'), CATDS: 7.8286215558842895E-2
  potency estimated from few doses: 1330 nM

## CCn1c(-c2nonc2N)nc2cncc(C(=O)N3CC[C@H](N)C3)c21.Cl [SB-772077-B]
PRKX; [1]
  potency estimated from few doses: 177 nM
ROCK2; [1]
  potency estimated from few doses: 11.6 nM

## Nc1nccc(-c2ccc3c(N)n[nH]c3c2)n1 [GSK1034945A]
PRKX; [1]
  potency estimated from few doses: 1040 nM

## O=C1N=C(N[C@H](CO)c2ccccc2)S/C1=C\c1ccc2ncccc2c1 [RO4554339-000]
PRKX; compound concentrations: 100 nM and 1000 nM (sheet 'Samples'), CATDS: 0.109723190232525
  potency estimated from few doses: 705 nM

## NS(=O)(=O)c1ccc(N/N=C2\C(=O)Nc3ccc(-c4cnco4)cc32)cc1 [GW276655_KCGS]
TNIK; [1]
  potency estimated from few doses: 1940 nM

## CC(C)(CO)CNC(=O)c1ccc2c(c1)/C(=N/Nc1ccc(S(N)(=O)=O)cc1)C(=O)N2 [GW301784X]
CDK17; [1]
  potency estimated from few doses: 212 nM

## CCn1c(-c2nonc2N)nc2cncc(Br)c21 [SB-738004]
ROCK2; [1]
  potency estimated from few doses: 84.1 nM

## CNCC1CCn2c(c(C3=C(c4cn(C)c5ccccc45)C(=O)NC3=O)c3ccccc32)C1 (centres unmarked) [RO0318676-000]
CDK17; compound concentrations: 100 nM and 1000 nM (sheet 'Samples'), CATDS: 2.8092729884281801E-2
  potency estimated from few doses: 1740 nM
EPHB2; CATDS: 2.91102387203203E-2
  potency estimated from few doses: 1530 nM
EPHB4; CATDS: 3.3476248277138E-2
  potency estimated from few doses: 973 nM

## COc1cccc(C2=C(c3c(C)n(C)c4ccccc34)C(=O)NC2=O)c1 [RO3300167-000]
STK3; compound concentrations: 100 nM and 1000 nM (sheet 'Samples'), CATDS: 0.106754068539186
  potency estimated from few doses: 824 nM

## CCC(CC)(CC)n1cnc2c(N)ncnc21 [SKF-97620]
CSNK1A1; CATDS: 2.3982037208091899E-2
  potency estimated from few doses: 2040 nM
ROCK2; compound concentrations: 100 nM and 1000 nM (sheet 'Samples'), CATDS: 2.44983042375609E-2
  potency estimated from few doses: 1890 nM
